Source: PMC5700166

Experiments:
[1] = target: T1, GST-Nv-NF-kB (Ser allele) (Nematostella vectensis, UniProt A7UNT2 2-411); assay: protein-binding microarray (PBM); PBM: ~300 nM protein, 6 mM HEPES pH 7.8, 80 mM KCl, 0.5 mM EDTA, 0.5 mM EGTA, 6% glycerol, 35 ng/ul poly-dIdC, 1% milk, 1 h, room temperature; Ap Aiptasia and Nv Nematostella (sea anemones) / Co Capsaspora / Aq Amphimedon (sponge) / Dm Drosophila / Hu human; RHD is the Rel homology domain; high values mean tight binding; conditions: dsDNA, one strand shown
T1 sequence: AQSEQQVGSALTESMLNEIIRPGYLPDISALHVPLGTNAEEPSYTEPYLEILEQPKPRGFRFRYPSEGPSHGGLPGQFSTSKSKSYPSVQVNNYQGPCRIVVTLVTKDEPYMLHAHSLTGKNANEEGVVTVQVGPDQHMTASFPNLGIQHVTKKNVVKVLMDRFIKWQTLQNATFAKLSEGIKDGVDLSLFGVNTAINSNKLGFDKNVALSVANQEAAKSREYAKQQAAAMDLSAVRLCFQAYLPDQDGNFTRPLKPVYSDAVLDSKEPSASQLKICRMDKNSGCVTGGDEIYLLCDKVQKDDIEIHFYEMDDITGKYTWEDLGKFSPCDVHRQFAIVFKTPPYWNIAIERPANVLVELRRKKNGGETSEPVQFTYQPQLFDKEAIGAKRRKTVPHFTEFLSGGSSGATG

GST-Hu-p50 = GST-Hu-p50 (Homo sapiens, UniProt P19838 7-356); assay: as above; conditions: dsDNA, one strand shown
GST-Hu-p50, sequence (P19838 7-356): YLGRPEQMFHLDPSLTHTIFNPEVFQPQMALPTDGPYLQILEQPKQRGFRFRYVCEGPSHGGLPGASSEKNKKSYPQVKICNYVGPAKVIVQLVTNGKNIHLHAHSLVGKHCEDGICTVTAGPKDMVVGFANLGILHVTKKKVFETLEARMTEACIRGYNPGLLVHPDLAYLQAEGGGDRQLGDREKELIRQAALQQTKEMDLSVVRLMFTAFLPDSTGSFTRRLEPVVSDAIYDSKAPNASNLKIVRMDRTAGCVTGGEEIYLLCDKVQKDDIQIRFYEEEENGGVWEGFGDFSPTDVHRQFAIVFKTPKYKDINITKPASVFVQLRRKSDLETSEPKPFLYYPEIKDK

| Sequence | binding signal [1] [z-score] | binding signal (GST-Hu-p50) [z-score] |
| --- | --- | --- |
| CCGATTAACATCAAAAAACCCACTGATGTTAATCGGGTCTTGATTCGCTTGACGCTGCTG | 2.84 | 3.37 |
| CCGATTAACATCAGGGGGTTAGATGATGTTAATCGGGTCTTGATTCGCTTGACGCTGCTG | 3.46 | 3.95 |
| CCGATTAACATCAGGAGATACCCTGATGTTAATCGGGTCTTGATTCGCTTGACGCTGCTG | 1.65 | 2.58 |
| CCGATTAACATCAAGGGGTCCCCTGATGTTAATCGGGTCTTGATTCGCTTGACGCTGCTG | 2.59 | 3.06 |
| CCGATTAACATCAGGGAAATTCATGATGTTAATCGGGTCTTGATTCGCTTGACGCTGCTG | 5.89 | 4.4 |
| CCGATTAACATCAGGGAATCAGATGATGTTAATCGGGTCTTGATTCGCTTGACGCTGCTG | 2.02 | 1.19 |
| CCGATTAACATCACATGTTCCCCTGATGTTAATCGGGTCTTGATTCGCTTGACGCTGCTG | 6.15 | 3.07 |
| CCGATTAACATCAAGGGGGTCCCTGATGTTAATCGGGTCTTGATTCGCTTGACGCTGCTG | 3.02 | 3.68 |
| CCGATTAACATCAAGAATTCCCGTGATGTTAATCGGGTCTTGATTCGCTTGACGCTGCTG | 5.52 | 4.39 |
| CCGATTAACATCAGGGAGTCCCATGATGTTAATCGGGTCTTGATTCGCTTGACGCTGCTG | 2.92 | 3.1 |
| CCGATTAACATCAAATGGGAATTTGATGTTAATCGGGTCTTGATTCGCTTGACGCTGCTG | 4.87 | 3.42 |
| CCGATTAACATCAGGGGTTTACCTGATGTTAATCGGGTCTTGATTCGCTTGACGCTGCTG | 4.43 | 4.94 |
| CCGATTAACATCAGGGGCACCCCTGATGTTAATCGGGTCTTGATTCGCTTGACGCTGCTG | 2.72 | 3.94 |
| CCGATTAACATCAGGAAGTCCCATGATGTTAATCGGGTCTTGATTCGCTTGACGCTGCTG | 4.19 | 4.09 |
| CCGATTAACATCAGGGGGAGAGATGATGTTAATCGGGTCTTGATTCGCTTGACGCTGCTG | 4.36 | 4.17 |
| CCGATTAACATCAGGAATTCCCATGATGTTAATCGGGTCTTGATTCGCTTGACGCTGCTG | 5.66 | 4.39 |
| CCGATTAACATCAACACCCCCCCTGATGTTAATCGGGTCTTGATTCGCTTGACGCTGCTG | 3.82 | 3.88 |
| CCGATTAACATCAGGGGGCGCACTGATGTTAATCGGGTCTTGATTCGCTTGACGCTGCTG | 2.76 | 4.11 |
| CCGATTAACATCAGGGGGACAAATGATGTTAATCGGGTCTTGATTCGCTTGACGCTGCTG | 5.1 | 3.81 |
| CCGATTAACATCAGGTCGGGAAATGATGTTAATCGGGTCTTGATTCGCTTGACGCTGCTG | 2.31 | 1.27 |
| CCGATTAACATCAGGGCAGCCCCTGATGTTAATCGGGTCTTGATTCGCTTGACGCTGCTG | 2.79 | 4.31 |
| CCGATTAACATCACCCAACCCCCTGATGTTAATCGGGTCTTGATTCGCTTGACGCTGCTG | 3.73 | 4.28 |
| CCGATTAACATCAGGAGTTACCCTGATGTTAATCGGGTCTTGATTCGCTTGACGCTGCTG | 1.4 | 2.44 |
| CCGATTAACATCACGGGACTCCCTGATGTTAATCGGGTCTTGATTCGCTTGACGCTGCTG | 3.64 | 3.14 |
| CCGATTAACATCAGGTATTTTTATGATGTTAATCGGGTCTTGATTCGCTTGACGCTGCTG | 3.43 | 3.11 |

| Sequence | binding signal [1] [z-score] | binding signal (GST-Hu-p50) [z-score] |
| --- | --- | --- |
| CCGATTAACATCACGGTACTTCCTGATGTTAATCGGGTCTTGATTCGCTTGACGCTGCTG | 4.94 | 2.86 |
| CCGATTAACATCACATTTTCCCATGATGTTAATCGGGTCTTGATTCGCTTGACGCTGCTG | 5.22 | 3.45 |
| CCGATTAACATCAAAACAGTCCCTGATGTTAATCGGGTCTTGATTCGCTTGACGCTGCTG | 4.68 | 4.68 |
| CCGATTAACATCAGGGAATACCATGATGTTAATCGGGTCTTGATTCGCTTGACGCTGCTG | 2.61 | 1.46 |
| CCGATTAACATCAGTTCCCCCCATGATGTTAATCGGGTCTTGATTCGCTTGACGCTGCTG | 5.19 | 4.95 |
| CCGATTAACATCACCAAATTCCCTGATGTTAATCGGGTCTTGATTCGCTTGACGCTGCTG | 6.26 | 4.49 |
| CCGATTAACATCACCAATTTCCCTGATGTTAATCGGGTCTTGATTCGCTTGACGCTGCTG | 6.05 | 3.76 |
| CCGATTAACATCAATGTCCCCCCTGATGTTAATCGGGTCTTGATTCGCTTGACGCTGCTG | 4.42 | 3.89 |
| CCGATTAACATCACGGGAGTTCCTGATGTTAATCGGGTCTTGATTCGCTTGACGCTGCTG | 1.6 | 2.24 |
| CCGATTAACATCAAGGAAAACCCTGATGTTAATCGGGTCTTGATTCGCTTGACGCTGCTG | 1.6 | 2.22 |
| CCGATTAACATCAAGTACTTCCCTGATGTTAATCGGGTCTTGATTCGCTTGACGCTGCTG | 1.34 | 1.17 |
| CCGATTAACATCAGGGGATGACCTGATGTTAATCGGGTCTTGATTCGCTTGACGCTGCTG | 3.75 | 3.42 |
| CCGATTAACATCAAATCATCCCCTGATGTTAATCGGGTCTTGATTCGCTTGACGCTGCTG | 6.16 | 4.63 |
| CCGATTAACATCAGGTAATTCCATGATGTTAATCGGGTCTTGATTCGCTTGACGCTGCTG | 3.72 | 2.14 |
| CCGATTAACATCATTATGGGAAATGATGTTAATCGGGTCTTGATTCGCTTGACGCTGCTG | 2.21 | 2.18 |
| CCGATTAACATCACGTATTTCCCTGATGTTAATCGGGTCTTGATTCGCTTGACGCTGCTG | 4.49 | 3.02 |
| CCGATTAACATCAGGGGAAGGAATGATGTTAATCGGGTCTTGATTCGCTTGACGCTGCTG | 6.09 | 3.5 |
| CCGATTAACATCAGGAATACCCATGATGTTAATCGGGTCTTGATTCGCTTGACGCTGCTG | 3.36 | 3.18 |
| CCGATTAACATCACGGAGTTCCCTGATGTTAATCGGGTCTTGATTCGCTTGACGCTGCTG | 1.77 | 1.87 |
| CCGATTAACATCAGAGAAACCCCTGATGTTAATCGGGTCTTGATTCGCTTGACGCTGCTG | 4.24 | 5.09 |
| CCGATTAACATCAGGGACCGCCCTGATGTTAATCGGGTCTTGATTCGCTTGACGCTGCTG | 1.35 | 3.16 |
| CCGATTAACATCAAAGGAATCCCTGATGTTAATCGGGTCTTGATTCGCTTGACGCTGCTG | 1.78 | 1.2 |
| CCGATTAACATCAAAGAAGCCCCTGATGTTAATCGGGTCTTGATTCGCTTGACGCTGCTG | 4.95 | 5.02 |
| CCGATTAACATCAAGGGGGTAAATGATGTTAATCGGGTCTTGATTCGCTTGACGCTGCTG | 4.81 | 4.37 |
| CCGATTAACATCACGGGGGGTAATGATGTTAATCGGGTCTTGATTCGCTTGACGCTGCTG | 2.9 | 2.48 |

| Sequence | binding signal [1] [z-score] | binding signal (GST-Hu-p50) [z-score] |
| --- | --- | --- |
| CCGATTAACATCAACAAAGTCCCTGATGTTAATCGGGTCTTGATTCGCTTGACGCTGCTG | 6.52 | 4.3 |
| CCGATTAACATCATAAAATCCCATGATGTTAATCGGGTCTTGATTCGCTTGACGCTGCTG | 2.31 | 3.45 |
| CCGATTAACATCAAGGGAATCCCTGATGTTAATCGGGTCTTGATTCGCTTGACGCTGCTG | 5.4 | 4.17 |
| CCGATTAACATCAGTAATTCCCATGATGTTAATCGGGTCTTGATTCGCTTGACGCTGCTG | 3.61 | 3 |
| CCGATTAACATCAGGGGAGAACCTGATGTTAATCGGGTCTTGATTCGCTTGACGCTGCTG | 5.63 | 4.26 |
| CCGATTAACATCATCTGGGAAAATGATGTTAATCGGGTCTTGATTCGCTTGACGCTGCTG | 4.03 | 1.96 |
| CCGATTAACATCATGTTGGGAAATGATGTTAATCGGGTCTTGATTCGCTTGACGCTGCTG | 2.11 | 1.47 |
| CCGATTAACATCAATCTACCCCCTGATGTTAATCGGGTCTTGATTCGCTTGACGCTGCTG | 4.13 | 4.39 |
| CCGATTAACATCAGATATTTCCCTGATGTTAATCGGGTCTTGATTCGCTTGACGCTGCTG | 5.36 | 3.91 |
| CCGATTAACATCACAAATTCCCATGATGTTAATCGGGTCTTGATTCGCTTGACGCTGCTG | 4.59 | 3.86 |
| CCGATTAACATCAAGAAATTACCTGATGTTAATCGGGTCTTGATTCGCTTGACGCTGCTG | 5.68 | 3.38 |
| CCGATTAACATCAGGACGTTCCCTGATGTTAATCGGGTCTTGATTCGCTTGACGCTGCTG | 1.14 | 1.71 |
| CCGATTAACATCAGGGATTTCTATGATGTTAATCGGGTCTTGATTCGCTTGACGCTGCTG | 3.11 | 3.37 |
| CCGATTAACATCAGGAATTCACCTGATGTTAATCGGGTCTTGATTCGCTTGACGCTGCTG | 2.04 | 3.81 |
| CCGATTAACATCAGGAACCTCCCTGATGTTAATCGGGTCTTGATTCGCTTGACGCTGCTG | 1.05 | 1.22 |
| CCGATTAACATCACGGGAAACTCTGATGTTAATCGGGTCTTGATTCGCTTGACGCTGCTG | 3.54 | 2.31 |
| CCGATTAACATCAGGGAATATTATGATGTTAATCGGGTCTTGATTCGCTTGACGCTGCTG | 5.41 | 3.86 |
| CCGATTAACATCAGTACGGGAAATGATGTTAATCGGGTCTTGATTCGCTTGACGCTGCTG | 2.82 | 1.94 |
| CCGATTAACATCACATTATCCCCTGATGTTAATCGGGTCTTGATTCGCTTGACGCTGCTG | 6.4 | 3.94 |
| CCGATTAACATCAAAAACTCCCATGATGTTAATCGGGTCTTGATTCGCTTGACGCTGCTG | 4.52 | 4.38 |
| CCGATTAACATCAAAAAAGACCCTGATGTTAATCGGGTCTTGATTCGCTTGACGCTGCTG | 3.81 | 3.95 |
| CCGATTAACATCAGGGGACACCCTGATGTTAATCGGGTCTTGATTCGCTTGACGCTGCTG | 3.12 | 3.82 |
| CCGATTAACATCATTTCCCAAAATGATGTTAATCGGGTCTTGATTCGCTTGACGCTGCTG | 2.41 | 1.56 |
